According to the antibiotic and cytotoxicity screens of Wong et al. (2023):
About 1,500 (3.8%) of roughly 39,000 compounds were called active. Shown is part of a subset that was picked to be rich in actives.

These molecules were tested on HSkMC (human skeletal muscle cells) (assay: cytotoxicity call (relative viability < 0.9)). Conditions: 10 µM.
For C[C@@H]1CN([C@H](C)CO)C(=O)c2c(c3ccccc3n2C)-c2ccccc2CO[C@H]1CN(C)Cc1ccc(C(F)(F)F)cc1, the cytotoxicity call was “active”. For C[C@@H]1CCCCO[C@@H](CN(C)C(=O)C2CCCCC2)[C@H](C)CN([C@@H](C)CO)C(=O)c2cc(NC(=O)Nc3ccccc3)ccc2O1, the cytotoxicity call was “inactive”. With CCC(=O)Nc1ccc(C)c(C)c1 the cytotoxicity call was “inactive”. CN(C)CC(=O)N1[C@@H]2c3cccc(=O)n3C[C@H]1[C@H](CO)[C@H]2C(=O)NCc1ccccc1 was tested, and the cytotoxicity call was “inactive”. In the case of C[C@H](CO)N1C[C@H](C)[C@@H](CN(C)Cc2ccc(Oc3ccccc3)cc2)Oc2ccc(NS(=O)(=O)c3ccccc3)cc2CC1=O, the cytotoxicity call is reported as “inactive”. With C[C@H]1CN([C@@H](C)CO)S(=O)(=O)c2ccc(C#CC3(O)CCCC3)cc2O[C@@H]1CN(C)C(=O)Nc1cccc(F)c1 the cytotoxicity call was “active”. In the case of C[C@H](CO)N1C[C@H](C)[C@H](CN(C)Cc2ccc(-c3ccccc3)cc2)Oc2ccc(NC(=O)Nc3ccccc3)cc2C1=O, the cytotoxicity call is reported as “inactive”. For C[C@@H]1CCCCO[C@H](CN(C)Cc2ccc(C(F)(F)F)cc2)[C@@H](C)CN([C@@H](C)CO)C(=O)c2cc(NS(=O)(=O)c3ccc(F)cc3)ccc2O1, the cytotoxicity call was “inactive”. In the case of C[C@@H]1CN([C@@H](C)CO)C(=O)Cc2cc(NC(=O)Nc3ccc(C(F)(F)F)cc3)ccc2O[C@H]1CN(C)S(=O)(=O)c1ccc(Cl)cc1, the cytotoxicity call is reported as “inactive”. In the case of Cc1noc(C)c1NC(=O)N[C@H]1CC[C@@H](CC(=O)N2CCN(C)CC2)O[C@@H]1CO, the cytotoxicity call is reported as “inactive”. For COc1ccc(-c2cnc3c(c2)C(=O)N([C@@H](C)CO)C[C@H](C)[C@H](CN(C)C(=O)Cc2ccccn2)O3)cc1, the cytotoxicity call was “inactive”. For Cc1ccccc1S(=O)(=O)N(C)C[C@@H]1Oc2ccc(NC(=O)Nc3cccc(C(F)(F)F)c3)cc2CC(=O)N([C@@H](C)CO)C[C@@H]1C, the cytotoxicity call was “active”. For C[C@H](CO)N1C[C@H](C)[C@@H](CN(C)C(=O)Nc2ccc(C(F)(F)F)cc2)Oc2ccc(NC(=O)Nc3ccc(C(F)(F)F)cc3)cc2CC1=O, the cytotoxicity call was “inactive”. In the case of C[C@H](CO)N1C[C@H](C)[C@@H](CN(C)Cc2ccc(C(F)(F)F)cc2)OCCCC[C@H](C)Oc2ccc(NC(=O)Nc3ccc4c(c3)OCO4)cc2C1=O, the cytotoxicity call is reported as “inactive”. In the case of COc1ccc(S(=O)(=O)Nc2ccc3c(c2)CC(=O)N([C@@H](C)CO)C[C@@H](C)[C@H](CN(C)C(=O)NC(C)C)O3)cc1, the cytotoxicity call is reported as “inactive”. C[C@@H]1CN([C@H](C)CO)C(=O)Cc2cc(NC(=O)Nc3ccc(C(F)(F)F)cc3)ccc2O[C@H]1CN(C)C(=O)Nc1ccc(F)cc1 was tested, and the cytotoxicity call was “inactive”. COc1ccc2c3c([nH]c2c1)[C@H](CO)N(Cc1ccc(cc1)Cl)C[C@]13CN(CCc2ccccc2)C1 was tested, and the cytotoxicity call was “active”. C[C@@H]1CCCCO[C@H](CN(C)Cc2ccc(C(F)(F)F)cc2)[C@H](C)CN([C@@H](C)CO)C(=O)c2cc(NC(=O)Nc3ccccc3)ccc2O1 was tested, and the cytotoxicity call was “inactive”. In the case of Cc1noc(C)c1S(=O)(=O)N(C)C[C@@H]1OCCCC[C@@H](C)Oc2ccc(NC(=O)Nc3ccc(F)cc3)cc2C(=O)N([C@@H](C)CO)C[C@H]1C, the cytotoxicity call is reported as “inactive”. CC(C=CC=C(C)C=CC(=O)C1(C)CC(O)CC1(C)C)=CC=CC=C(C)C=CC=C(C)C=CC1=C(C)CC(O)CC1(C)C (stereo unspecified) was tested, and the cytotoxicity call was “inactive”. For C=CCOC(=O)[C@@H]1[C@@H]2C=C[C@]3(O2)[C@H](C(=O)N(CC=C)Cc2ccccc2)N(c2cccc(Cl)c2CO)C(=O)[C@@H]13, the cytotoxicity call was “inactive”. CCOc1cc(OCC)cc(C(=O)N[C@@H](Cc2ccc(-n3cc(-c4ccc(C(=O)NO)s4)nn3)cc2)C(=O)OC)c1 was tested, and the cytotoxicity call was “inactive”. C[C@H]1CCCCO[C@H](CN(C)CC2CC2)[C@@H](C)CN([C@@H](C)CO)C(=O)c2cc(NC(=O)C3CCCCC3)ccc2O1 was tested, and the cytotoxicity call was “inactive”. In the case of C[C@@H]1CN([C@@H](C)CO)C(=O)Cc2cc(NS(=O)(=O)c3ccc(F)cc3)ccc2O[C@H]1CN(C)S(=O)(=O)c1cn(C)cn1, the cytotoxicity call is reported as “inactive”. CC(C)(C)S(=O)N1Cc2cc(C(=O)N[C@@H]3CCN(Cc4ccccc4)C3)nc(-c3cccc(C#CCC4CCCC4)c3)c2[C@@H]1CCO (stereo partly specified) was tested, and the cytotoxicity call was “inactive”. For C[C@@H]1CN([C@@H](C)CO)C(=O)c2cccc(NC(=O)c3nc4ccccc4s3)c2O[C@@H]1CN(C)Cc1ccc(C(F)(F)F)cc1, the cytotoxicity call was “inactive”. C[C@@H]1CN([C@@H](C)CO)C(=O)c2cc(NC(=O)Nc3ccc(C(F)(F)F)cc3)ccc2O[C@@H](C)CCCCO[C@H]1CN(C)C(=O)c1ccccc1 was tested, and the cytotoxicity call was “inactive”. Cc1ccc(S(=O)(=O)Nc2ccc3c(c2)C(=O)N([C@@H](C)CO)C[C@@H](C)[C@@H](CN(C)C(=O)Nc2cccc4ccccc24)OCCCC[C@H](C)O3)cc1 was tested, and the cytotoxicity call was “inactive”. For CC(=O)O[C@H]1CC(C)(C)C[C@H]2[C@]13CO[C@@]21CC[C@H]2[C@@]4(C)CC[C@H](O[C@@H]5OC[C@H](O[C@@H]6O[C@H](CO)[C@@H](O)[C@H](O)[C@H]6O[C@@H]6OC[C@@H](O[C@@H]7O[C@H](CO)[C@@H](O)[C@H](O)[C@H]7O)[C@H](O)[C@H]6O)[C@H](O)[C@H]5O[C@@H]5O[C@H](CO)[C@@H](O)[C@H](O)[C@H]5O)[C@@](C)(CO)[C@@H]4CC[C@@]2(C)[C@]1(C)C[C@H]3O, the cytotoxicity call was “active”. With C[C@@H]1CN([C@@H](C)CO)C(=O)Cc2cc(NC(=O)CCCCCC(=O)Nc3ccccc3N)ccc2O[C@@H]1CN(C)Cc1ccc(Oc2ccccc2)cc1 the cytotoxicity call was “inactive”. With C[C@H](CO)N1C[C@H](C)[C@H](CN(C)Cc2ccc(-c3ccccc3)cc2)Oc2ccc(NC(=O)c3ccncc3)cc2CC1=O the cytotoxicity call was “inactive”. With Cc1ccc(S(=O)(=O)N(C)C[C@H]2OCCCC[C@H](C)Oc3ccc(NS(=O)(=O)c4ccc(F)cc4)cc3C(=O)N([C@@H](C)CO)C[C@@H]2C)cc1 the cytotoxicity call was “inactive”. With COc1ccc([Si](C)(C)[C@@H]2[C@@H](CCn3cc(CCO)nn3)O[C@]3(C(=O)N(Cc4ccc(N5C(=O)c6cccc7cccc5c67)cc4)c4ccccc43)[C@H]2C)cc1 the cytotoxicity call was “active”. With CC(C)(C)OC(=O)NCCOCCOCCOc1ccc(N(C(=O)CCl)[C@@H](C(=O)NCCc2ccccc2)c2cccs2)cc1Cl the cytotoxicity call was “active”. In the case of O=C(O[C@@H]1O[C@H]2COC(=O)c3cc(O)c(O)c(O)c3-c3c(cc(O)c(O)c3O)C(=O)O[C@@H]([C@H]1O)[C@@H]2O)c1cc(O)c(O)c(O)c1, the cytotoxicity call is reported as “inactive”. With COc1ccc(NC(=O)Nc2cccc3c2O[C@H](CN(C)C(=O)Nc2ccc(C(F)(F)F)cc2)[C@@H](C)CN([C@@H](C)CO)C3=O)cc1 the cytotoxicity call was “inactive”. In the case of COc1cc2ncnc(Oc3cccc(NC(=O)Nc4cc(C(C)(C)C(F)(F)F)on4)c3)c2cc1OC, the cytotoxicity call is reported as “inactive”. In the case of Cc1ccc(S(=O)(=O)Nc2ccc3c(c2)CC(=O)N([C@@H](C)CO)C[C@H](C)[C@@H](CN(C)Cc2ccc(Cl)c(Cl)c2)O3)cc1, the cytotoxicity call is reported as “active”. For C[C@@H]1CN([C@H](C)CO)C(=O)c2cc(NC(=O)Nc3ccc(C(F)(F)F)cc3)ccc2O[C@@H]1CN(C)Cc1ccc(C(=O)Nc2ccccc2N)cc1, the cytotoxicity call was “inactive”. For C[C@H](CO)N1C[C@H](C)[C@H](CN(C)Cc2ccc(C(=O)Nc3ccccc3N)cc2)OCCCC[C@H](C)Oc2ccc(NC(=O)C3CCCCC3)cc2C1=O, the cytotoxicity call was “inactive”. With COc1ccc(CCN(C)CCCOc2ccc(S(=O)(=O)c3[nH]c4ccccc4c3C(C)C)cc2)cc1OC the cytotoxicity call was “active”.
